Test results reported in PubChem BioAssay (NCATS).
Results filed as inconclusive are left out. Calls of active or inactive are those of the source. Calls come from the whole dose curve; as a rule, active = well fitted curve in the direction sought with a large enough effect; inconclusive = small, poorly fitted or top-dose-only effect, or another doubt; inactive = no such curve, though single readings can be large; an effect the other way counts as inactive or inconclusive.

Key:
[1] = Cytometric Cell-Based qHTS for Inhibitors of the mTORC1 Signaling Pathway in MEF (Tsc2-/-, p53-/-) Cells (AID 2660); conditions: mTORC1 pathway cytometry; series mostly up to 38.3 µM;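 note: Tsc2 and p53 null MEFs carrying empty vector with compound for 24 h; percent of cells above a phospho-rpS6 to PI ratio cutoff in each well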
Outline: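 Immunofluorescence qHTS of rpS6 Ser235/236 phosphorylation: MEFs (Tsc2-/-, p53-/-) treated 24 h, 37 C, in DMEM + 10% FBS. Alexa-488 signal normalized to PI count, referenced to rapamycin (7.5 nM) and DMSO; PI cell number recorded for viability.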

[2] = High Content Imaging Cell-Based qHTS for Inhibitors of the mTORC1 Signaling Pathway in MEF (Tsc2-/-, p53-/-) Cells (AID 2666); conditions: series mostly up to 38.3 µM;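 note: percent of cells scored positive for phospho-rpS6 Ser235/236 immunostaining by imaging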; note: potency is the fitted concentration of half-maximal effect
Outline: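 Tsc2-/-, p53-/- MEFs (empty-vector stable) grown in DMEM + 10% FBS were exposed to compounds for 24 hrs at 37 degree Celsius, fixed, and stained with Alexa-488 anti-phospho-rpS6 Ser235/236 plus Hoechst. Imaging gave the percentage of positive cells per well.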

[3] = High Content Imaging Cell-Based qHTS for Inhibitors of the mTORC1 Signaling Pathway in MEF Cells (AID 2667); conditions: series mostly up to 38.3 µM; note: potency is the fitted concentration of half-maximal effect
Outline: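 Tsc2-/-, p53-/- MEFs stably re-expressing WT Tsc2, grown in DMEM + 10% FBS, were treated with compounds for 24 hrs at 37 degree Celsius, fixed, and stained with Alexa-488 phospho-rpS6 Ser235/236 antibody plus Hoechst; results given as % positive cells.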

[4] = Cytometry Cell-Based qHTS for Inhibitors of the mTORC1 Signaling Pathway in MEF cells (AID 2668); conditions: mTORC1 pathway readout; series mostly up to 38.3 µM;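 note: Tsc2-/- p53-/- mouse embryonic fibroblasts stably re-expressing wild-type Tsc2; percent cells positive for phospho-rpS6 Ser235/236 relative to propidium iodide stain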
Outline: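 In MEFs grown in DMEM + 10% FBS, a 24 hrs compound exposure preceded imaging of phospho-rpS6 Ser235/236 by laser-scanning cytometry.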

[5] = target: Ferritin light chain (Equus caballus) (UniProt P02791); experiment: qHTS Validation Assay for Identification of Novel General Anesthetics (AID 2323); conditions: horse apoferritin, anesthetic-site fluorescent probe displacement; series mostly up to 76.9 µM
Outline: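 Normalized fluorescence response, scaled between free 1-AMA and 1-AMA/apoferritin complex, fitted to a four-parameter Hill equation for concentration-effect values. Binding mix: 10 uM horse-spleen apoferritin, 50% saturated 1-AMA in PBS; read 380/535 nm after 10 min.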

[6] = target: ATP-dependent DNA helicase Q1 (Homo sapiens) (UniProt P46063); experiment: qHTS Validation Assay for Inhibitors of RecQ-Like Dna Helicase 1 (RECQ1) (AID 2353); conditions: recombinant RECQ1 helicase DNA unwinding assay; series mostly up to 25.6 µM
Outline: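 RECQ1T1 50 nM; forked duplex (20 bp + 30-nt ss tails) 200 nM, ATP 2 mM final; pH 8.0, 2 mM MgCl2, 2.5 ug/ml poly(dI-dC); 15 min compound preincubation; discontinuous kinetic read over 2 h at RT.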

[7] = target: RecQ-like DNA helicase BLM (Homo sapiens) (UniProt P54132); experiment: qHTS Validation Assay for Inhibitors of Bloom's syndrome helicase (BLM) (AID 2364); conditions: BLM helicase DNA unwinding, fluorescence, in vitro; series mostly up to 57.1 µM
Outline: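 Forked 20-bp duplex substrate (200 nM, TAMRA/BHQ-2) plus 2 mM ATP added after 15 min compound preincubation with 50 nM enzyme, pH 8.0, poly(dI-dC) 2.5 ug/ml. Strand separation followed by fluorescence (525/598 nm) over 2 h, normalized to enzyme-free and DMSO controls.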

Measured: Potency

Chain of RecQ-like DNA helicase BLM (Homo sapiens) (P54132 whole entry, looked up): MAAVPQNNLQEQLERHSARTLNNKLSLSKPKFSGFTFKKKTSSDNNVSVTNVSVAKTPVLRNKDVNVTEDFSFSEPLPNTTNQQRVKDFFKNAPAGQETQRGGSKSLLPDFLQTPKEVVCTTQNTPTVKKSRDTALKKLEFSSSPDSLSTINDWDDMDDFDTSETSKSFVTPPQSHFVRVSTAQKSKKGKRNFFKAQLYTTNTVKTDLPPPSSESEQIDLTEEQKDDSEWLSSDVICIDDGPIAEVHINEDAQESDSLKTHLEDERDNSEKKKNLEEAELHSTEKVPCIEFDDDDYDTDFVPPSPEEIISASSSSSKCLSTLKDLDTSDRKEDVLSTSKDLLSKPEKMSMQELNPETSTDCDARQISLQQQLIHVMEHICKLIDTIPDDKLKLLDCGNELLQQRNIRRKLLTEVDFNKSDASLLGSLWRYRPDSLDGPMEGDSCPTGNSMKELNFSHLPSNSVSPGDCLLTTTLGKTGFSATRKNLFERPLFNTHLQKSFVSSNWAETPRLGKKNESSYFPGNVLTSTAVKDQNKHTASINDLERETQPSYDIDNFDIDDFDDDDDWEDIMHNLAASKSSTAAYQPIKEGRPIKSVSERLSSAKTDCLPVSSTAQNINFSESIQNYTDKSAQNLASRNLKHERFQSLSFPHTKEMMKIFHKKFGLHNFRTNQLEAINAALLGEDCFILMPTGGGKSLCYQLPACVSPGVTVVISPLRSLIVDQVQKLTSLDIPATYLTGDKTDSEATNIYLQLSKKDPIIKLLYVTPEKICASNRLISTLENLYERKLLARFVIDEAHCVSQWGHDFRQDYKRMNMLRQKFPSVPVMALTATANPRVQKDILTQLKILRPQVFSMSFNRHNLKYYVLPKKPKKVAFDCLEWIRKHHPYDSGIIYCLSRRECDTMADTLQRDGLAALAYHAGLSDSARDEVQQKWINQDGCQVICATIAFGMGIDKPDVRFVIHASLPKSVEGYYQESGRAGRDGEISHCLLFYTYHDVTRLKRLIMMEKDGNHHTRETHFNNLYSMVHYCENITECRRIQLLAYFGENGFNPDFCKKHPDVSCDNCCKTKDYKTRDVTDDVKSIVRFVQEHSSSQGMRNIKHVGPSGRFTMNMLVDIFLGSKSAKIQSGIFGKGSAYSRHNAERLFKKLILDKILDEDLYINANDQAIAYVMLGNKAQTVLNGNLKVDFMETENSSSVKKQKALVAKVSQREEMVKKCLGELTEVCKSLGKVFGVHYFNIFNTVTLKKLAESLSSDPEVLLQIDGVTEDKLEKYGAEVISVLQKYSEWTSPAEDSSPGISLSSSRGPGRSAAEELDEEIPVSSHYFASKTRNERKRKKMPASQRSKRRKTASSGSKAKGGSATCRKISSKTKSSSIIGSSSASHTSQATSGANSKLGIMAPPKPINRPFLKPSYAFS
Chain of Ferritin light chain (Equus caballus) (P02791 2-175 limits assumed): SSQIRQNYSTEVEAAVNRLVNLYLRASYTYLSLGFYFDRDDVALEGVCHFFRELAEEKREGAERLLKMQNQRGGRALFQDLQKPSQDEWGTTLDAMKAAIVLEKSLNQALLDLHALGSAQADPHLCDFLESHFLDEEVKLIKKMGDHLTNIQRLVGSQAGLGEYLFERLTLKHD
Chain of ATP-dependent DNA helicase Q1 (Homo sapiens) (P46063 whole entry, looked up): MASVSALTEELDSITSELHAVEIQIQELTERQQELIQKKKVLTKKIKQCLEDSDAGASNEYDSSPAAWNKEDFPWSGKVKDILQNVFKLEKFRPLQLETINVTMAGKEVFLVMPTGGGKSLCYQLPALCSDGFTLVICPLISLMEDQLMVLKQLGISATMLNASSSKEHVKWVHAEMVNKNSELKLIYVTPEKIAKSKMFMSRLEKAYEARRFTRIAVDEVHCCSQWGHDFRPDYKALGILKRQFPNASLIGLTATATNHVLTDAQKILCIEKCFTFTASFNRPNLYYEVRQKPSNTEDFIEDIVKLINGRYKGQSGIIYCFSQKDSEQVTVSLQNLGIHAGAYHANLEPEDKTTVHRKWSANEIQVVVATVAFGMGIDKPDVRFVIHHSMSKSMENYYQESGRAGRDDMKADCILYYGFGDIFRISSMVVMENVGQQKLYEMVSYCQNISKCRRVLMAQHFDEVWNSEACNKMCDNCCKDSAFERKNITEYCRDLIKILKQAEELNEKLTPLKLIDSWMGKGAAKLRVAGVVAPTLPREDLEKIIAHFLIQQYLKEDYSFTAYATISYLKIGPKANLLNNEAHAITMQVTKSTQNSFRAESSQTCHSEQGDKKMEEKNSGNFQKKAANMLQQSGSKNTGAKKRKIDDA

CN1C(=O)CC[C@H]1c1cccnc1
inactive: [1] | [2] | [3] | [4]

Cc1cccc(C)c1NC(=O)C(C)N (stereo not given)
inactive: [1] | [2] | [3] | [4]

CC(=O)[C@@]1(O)CC[C@H]2[C@@H]3CCC4=CC(=O)CC[C@]4(C)[C@H]3CC[C@@]21C
inactive: [1] | [2] | [3] | [4]

NC(N)=N/N=C/c1c(Cl)cccc1Cl
not listed: [4] | [7]
inactive: all other assays above

NC1=NCC2c3ccccc3Cc3ccccc3N12 (stereo not given)
inactive: [1] | [2] | [3] | [4]

COC(=O)C1=C(C)NC(C)=C(C(=O)OC(C)(C)CN(C)CCC(c2ccccc2)c2ccccc2)C1c1cccc([N+](=O)[O-])c1 (stereo not given)
inactive: [2]

C[C@]12CCC(=O)C=C1CC[C@@H]1[C@@H]2CC[C@@]2(C)[C@H]1CC[C@]2(O)C(=O)CO
not listed: [7]
inactive: all other assays above

CN(C)CC/C=C1\c2ccccc2COc2ccccc21
inactive: all assays above

CC(C)(Oc1ccc(CCNC(=O)c2ccc(Cl)cc2)cc1)C(=O)O
inactive: [1] | [2] | [3] | [4]

CCN(CC)CCCN(c1ccccc1)C1Cc2ccccc2C1
inactive: [1] | [2]

C[C@]12CC[C@@H]3c4ccc(O)cc4C[C@@H](CCCCCCCCCS(=O)CCCC(F)(F)C(F)(F)F)[C@H]3[C@@H]1CC[C@@H]2O (stereo not given in full)
inactive: [1] | [2] | [3] | [4]

CCCN1C[C@H](CSC)C[C@@H]2c3cccc4[nH]cc(c34)C[C@H]21
not listed: [7]
inactive: all other assays above

CC(N=C(NC#N)Nc1ccncc1)C(C)(C)C (stereo not given)
not listed: [7]
inactive: all other assays above

CC(C)(C)c1ccc(C(=O)CCCN2CCC(OC(c3ccccc3)c3ccccc3)CC2)cc1
active: [2] 20.7 µM | [3] 4.65 µM

COc1ccc([C@@H]2Sc3ccccc3N(CCN(C)C)C(=O)[C@@H]2OC(C)=O)cc1
not listed: [5] | [7]
inactive: all other assays above

Cc1nc2ccccn2c(=O)c1CCN1CCC(C(=O)c2ccc(F)cc2)CC1
inactive: all assays above

CCn1ccnc1CC1COc2ccccc2O1 (stereo not given)
inactive: all assays above

CN1C[C@H](C(=O)N[C@]2(C)O[C@@]3(O)[C@@H]4CCCN4C(=O)[C@H](Cc4ccccc4)N3C2=O)C[C@@H]2c3cccc4[nH]cc(c34)C[C@H]21
inactive: [1] | [2] | [3] | [4]

COC(=O)C1=C(C)NC(C)=C(C(=O)OCCN(C)Cc2ccccc2)C1c1cccc([N+](=O)[O-])c1 (stereo not given)
active: [3] 18.5 µM
inactive: [6]

C[N+](C)(C)CCCCCCCCCC[N+](C)(C)C
not listed: [5]
inactive: all other assays above

CN(C)[C@@H]1C(=O)C(C(N)=O)=C(O)[C@@]2(O)C(=O)C3=C(O)c4c(O)ccc(Cl)c4[C@@H](O)[C@H]3C[C@@H]12
inactive: [1] | [2] | [3] | [4]

COC(=O)[C@@H](N)Cc1ccc(O)c(O)c1
inactive: all assays above

COc1ccc2c(c1OC)C(=O)O[C@@H]2[C@H]1c2c(cc3c(c2OC)OCO3)CCN1C
inactive: [1] | [2] | [3] | [4]
